molecular target: PUM1 PUF domain R5-RAR (Homo sapiens, UniProt Q14671 828-1176, C1007R;R1008A;Q1011R); assay: yeast three-hybrid, YBZ-1, SC-Leu-His + 0.5 mM 3-AT, 4 days; details: tags: N-Gal4 AD-HA kept; label: inside an RPR1-promoter hybrid RNA with tandem MS2 sites; ssRNA
How it was run: (§1)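 Matching RNA elements and Pumilio-1 PUF domain libraries, randomized at the three base-contacting residues of every repeat, were co-expressed from a centromeric plasmid in strain YBZ-1 (LexA–MS2 coat fusion, HIS3 reporter). The repeat regions were PCR-amplified and Illumina-sequenced from cells grown four days on SC-Leu (input) or SC-Leu-His + 0.5 mM 3-AT (selection). The interaction score is the log change in variant frequency from input to selection. It is computed in log2, with a pseudocount of 1 for absent variants.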

Compared with “GGCUAGAACUAGUGGAUCCCCCGGCGCCCGGCGGCUCGAGCCCGGGUAAGUGUUAAUAGUCUGCAUGCCGCCGGGCGCCAUGCCUGCAGGUCGACUCUAGAAAACAUG”, “GGCUAGAACUAGUGGAUCCCCCGGCGCCCGGCGGCUCGAGCCCGGGUAAGUGUCAAUAGUCUGCAUGCCGCCGGGCGCCAUGCCUGCAGGUCGACUCUAGAAAACAUG” is higher in binding signal: 2.31 log2 enrichment (interaction score) for the first, 3.66 log2 enrichment (interaction score) for the second.

For “GGCUAGAACUAGUGGAUCCCCCGGCGCCCGGCGGCUCGAGCCCGGGUAAGUGUAAAUAGUCUGCAUGCCGCCGGGCGCCAUGCCUGCAGGUCGACUCUAGAAAACAUG”, the binding signal was 0.57 log2 enrichment (interaction score).

molecular target: PUM1 PUF domain R1-RVM (Homo sapiens, UniProt Q14671 828-1176, S863R;R864V;Q867M); assay: as above; details: tags: N-Gal4 AD-HA kept; label: inside an RPR1-promoter hybrid RNA with tandem MS2 sites; ssRNA
How it was run: as §1

First: GGCUAGAACUAGUGGAUCCCCCGGCGCCCGGCGGCUCGAGCCCGGGUAAGUGUAAAUCGUCUGCAUGCCGCCGGGCGCCAUGCCUGCAGGUCGACUCUAGAAAACAUG
Second: GGCUAGAACUAGUGGAUCCCCCGGCGCCCGGCGGCUCGAGCCCGGGUAAGUGUAAAUUGUCUGCAUGCCGCCGGGCGCCAUGCCUGCAGGUCGACUCUAGAAAACAUG
The binding signal of the first is higher: 3.24 log2 enrichment (interaction score) for the first, 2.87 log2 enrichment (interaction score) for the second.

In the case of “GGCUAGAACUAGUGGAUCCCCCGGCGCCCGGCGGCUCGAGCCCGGGUAAGUGUAAAUGGUCUGCAUGCCGCCGGGCGCCAUGCCUGCAGGUCGACUCUAGAAAACAUG”, the binding signal is reported as 1.04 log2 enrichment (interaction score).

molecular target: PUM1 PUF domain R5-FRL (Homo sapiens, UniProt Q14671 828-1176, C1007F;Q1011L); assay: as above; details: tags: N-Gal4 AD-HA kept; label: inside an RPR1-promoter hybrid RNA with tandem MS2 sites; ssRNA
How it was run: as §1

First: GGCUAGAACUAGUGGAUCCCCCGGCGCCCGGCGGCUCGAGCCCGGGUAAGUGUUAAUAGUCUGCAUGCCGCCGGGCGCCAUGCCUGCAGGUCGACUCUAGAAAACAUG
Second: GGCUAGAACUAGUGGAUCCCCCGGCGCCCGGCGGCUCGAGCCCGGGUAAGUGUCAAUAGUCUGCAUGCCGCCGGGCGCCAUGCCUGCAGGUCGACUCUAGAAAACAUG
The binding signal of the first is lower: 1.67 log2 enrichment (interaction score) for the first, 2.63 log2 enrichment (interaction score) for the second.

First: GGCUAGAACUAGUGGAUCCCCCGGCGCCCGGCGGCUCGAGCCCGGGUAAGUGUAAAUAGUCUGCAUGCCGCCGGGCGCCAUGCCUGCAGGUCGACUCUAGAAAACAUG
Second: GGCUAGAACUAGUGGAUCCCCCGGCGCCCGGCGGCUCGAGCCCGGGUAAGUGUGAAUAGUCUGCAUGCCGCCGGGCGCCAUGCCUGCAGGUCGACUCUAGAAAACAUG
The binding signal of the first is higher: 1.49 log2 enrichment (interaction score) for the first, 0.24 log2 enrichment (interaction score) for the second.
